Among the data in ChEMBL document CHEMBL1961873, “Compounds: GSK PKIS; Assays: Nanosyn kinase panel” (2012) are inhibition values, retold here.

Sequence of Cyclin-dependent kinase 5 (Homo sapiens) (Q00535 whole entry, looked up): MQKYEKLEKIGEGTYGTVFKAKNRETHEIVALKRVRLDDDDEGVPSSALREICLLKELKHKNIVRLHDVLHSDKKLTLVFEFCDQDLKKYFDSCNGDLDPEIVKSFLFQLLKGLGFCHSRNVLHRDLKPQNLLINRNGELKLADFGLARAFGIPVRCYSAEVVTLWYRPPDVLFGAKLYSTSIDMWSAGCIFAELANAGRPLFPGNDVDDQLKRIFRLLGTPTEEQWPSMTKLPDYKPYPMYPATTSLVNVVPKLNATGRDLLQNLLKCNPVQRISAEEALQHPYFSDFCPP

The first assay concerns the target Cyclin-dependent kinase 5 (Homo sapiens) (UniProt Q00535). The settings on record: at 1 µM.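 Further: mean value of inhibition, with the enzyme tested as CDK5/p35.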
In general, inhibition refers to the change of the read-out against control, counted positive when it falls. On to `Nc1ccc(C#Cc2cncnc2Nc2ccc(OCc3cccc(F)c3)c(Cl)c2)cc1`, for which the inhibition was found to be 1.65%.

Consider `ON=C1CCc2cc(-c3nc(C4CCNCC4)[nH]c3-c3ccncc3)ccc21`, for which the inhibition is 1.42%.

Regarding `CS(=O)(=O)CCNCc1nc(-c2ccc3ncnc(Nc4ccc(OCc5cccc(C(F)(F)F)c5)cc4)c3c2)cs1`, the inhibition is -0.01%.

In the case of `Cc1ccc2c(-c3ccnc(Nc4ccc5c(c4)OCCO5)n3)c(-c3ccc(C(F)(F)F)cc3)nn2n1`, the inhibition turned out to be 1.41%.

Turning to `CN(C)C(=O)O[C@H]1CN[C@H](C#Cc2cc3ncnc(Nc4ccc(OCc5cccc(F)c5)c(Cl)c4)c3s2)C1`, the inhibition came out at 0.96%.

`COc1cc(/C=N/Nc2ncnc3c2cnn3C(C)C)ccc1O`: the inhibition was 46.2%.

Regarding `Cc1cc(Cl)cc2c1NC(=O)C2=NNc1ccc(S(N)(=O)=O)cc1`, the inhibition turned out to be 2.28%.

For `Nc1nccc(-c2c(-c3ccc(F)cc3)nn3cc(C(F)(F)F)ccc23)n1`, the inhibition was -0.54%.

As to `COC(=O)c1cncc(/C=C/c2c(C)cc(O)cc2C)c1`, the inhibition came to 3.28%.

For the compound `Cc1nc(-c2ccccc2)n2nc(NCCCN3CCOCC3)ncc12`, the inhibition was determined as 2.62%.

On to `Cc1ccc2c(c1)/C(=N/Nc1ccc(S(N)(=O)=O)cc1)C(=O)N2`, for which the inhibition was found to be 45.2%.

`CCCN1CCCC(c2ccc(Nc3nc(Nc4cc(F)ccc4C(N)=O)c4cc[nH]c4n3)c(OC)c2)C1` (stereo unspecified): the inhibition was 5.92%.

For `CN(c1ccc(NC(=O)Nc2ccc(OC(F)(F)F)cc2)cc1)c1ccnc(Nc2cccc(S(N)(=O)=O)c2)n1`, the inhibition was found to be 5.8%.

Take `O=C1Nc2ccccc2/C1=C/Nc1ccc2[nH]c(=O)[nH]c2c1`: the inhibition came out at 24.1%.

On to `FC(F)(F)c1ccc(-c2nn3ncccc3c2-c2ccnc(Nc3ccc4c(c3)OCCO4)n2)cc1`, for which the inhibition is 3.8%.

With `N#Cc1c(NC(=O)c2ccccc2F)sc2c1CCCC2`, the inhibition was determined as 1.58%.

On to `Cc1ccc(Nc2ccnc(Nc3cccc(C(N)=O)c3)n2)cc1O`, for which the inhibition was determined as 1.46%.

As for `Cc1ccc(C(=O)NC2CC2)cc1-c1ccc2[nH]ncc2c1`, the inhibition was found to be 2.44%.

For `COc1cc(Nc2nccc(-c3cnn4ncccc34)n2)cc(OC)c1`, the inhibition turned out to be 90.1%.

Take `NS(=O)(=O)c1cccc(-c2cc3ccncc3cc2OCc2ccccc2)c1`: the inhibition is 3.2%.

For the compound `CC(C)c1ccc(Nc2nccc(-c3cnn4ncccc34)n2)cc1`, the inhibition came to 51.4%.

For `CCOc1nccc2c1nc(-c1nonc1N)n2CC`, the inhibition worked out at 1.13%.

On to `c1ccc(Cc2nc3ccc(Nc4ncnc5ccccc45)cc3[nH]2)cc1`, for which the inhibition worked out at 5.74%.

As for `Cc1ccc(O)cc1Nc1ccnc2ccc(S(C)(=O)=O)cc12`, the inhibition was 2.61%.

In the case of `Cc1ccc(NC(=O)CC2CC2)cc1-c1ccc(C(=O)NCC2CC2)cc1`, the inhibition was found to be 0.76%.

For the compound `O=S(=O)(CCOCc1ccc(-c2ccc3ncnc(Nc4ccc(OCc5cccc(F)c5)c(Cl)c4)c3c2)o1)c1ccccc1`, the inhibition is 5.68%.

In the case of `CCn1c(-c2nonc2N)nc2c(C#CC(C)(C)O)nc(OCCNC)cc21`, the inhibition was determined as 1.77%.

Consider `COc1cc2ncn(-c3cc(OCc4ccccc4S(C)(=O)=O)c(C#N)s3)c2cc1OC`, for which the inhibition turned out to be 3.42%.

Turning to `Nc1nccc(C#Cc2cncnc2Nc2ccc(OCc3cccc(F)c3)c(Cl)c2)n1`, the inhibition is 1.9%.

Turning to `CCn1c(-c2nonc2N)nc2ccc(F)cc21`, the inhibition was 0.39%.

Turning to `NS(=O)(=O)c1ccc(NC=C2C(=O)Nc3ccc4ncsc4c32)cc1`, the inhibition is 74.7%.

Take `COC(=O)c1ccc2c(c1)C(=Cc1cc(Br)c(O)c(Br)c1)C(=O)N2`: the inhibition came to 2.5%.

Turning to `Cc1cc(-c2ccccn2)cc(C)c1/C=C/c1cncc(-c2nn[nH]n2)c1`, the inhibition was 5.72%.

The next assay deals with Cyclin-dependent kinase 6 (Homo sapiens) (UniProt Q00534). The settings on record: at 0.1 µM.
Sequence of Cyclin-dependent kinase 6 (Homo sapiens) (Q00534 whole entry): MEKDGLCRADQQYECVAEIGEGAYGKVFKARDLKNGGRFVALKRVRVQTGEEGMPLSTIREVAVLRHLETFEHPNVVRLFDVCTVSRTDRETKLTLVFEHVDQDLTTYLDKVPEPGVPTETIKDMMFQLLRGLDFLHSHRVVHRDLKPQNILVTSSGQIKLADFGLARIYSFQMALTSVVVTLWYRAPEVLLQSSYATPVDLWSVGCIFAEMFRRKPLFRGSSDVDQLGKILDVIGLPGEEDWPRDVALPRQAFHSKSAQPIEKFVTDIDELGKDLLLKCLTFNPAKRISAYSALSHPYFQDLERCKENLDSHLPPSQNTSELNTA
Consider `Nc1ccc(C#Cc2cncnc2Nc2ccc(OCc3cccc(F)c3)c(Cl)c2)cc1`, for which the inhibition was -2.6%.

On to `ON=C1CCc2cc(-c3nc(C4CCNCC4)[nH]c3-c3ccncc3)ccc21`, for which the inhibition is -5.1%.

Take `CS(=O)(=O)CCNCc1nc(-c2ccc3ncnc(Nc4ccc(OCc5cccc(C(F)(F)F)c5)cc4)c3c2)cs1`: the inhibition was -2.37%.

Regarding `Cc1ccc2c(-c3ccnc(Nc4ccc5c(c4)OCCO5)n3)c(-c3ccc(C(F)(F)F)cc3)nn2n1`, the inhibition was -0.74%.

As to `CN(C)C(=O)O[C@H]1CN[C@H](C#Cc2cc3ncnc(Nc4ccc(OCc5cccc(F)c5)c(Cl)c4)c3s2)C1`, the inhibition is 2.1%.

For the compound `COc1cc(/C=N/Nc2ncnc3c2cnn3C(C)C)ccc1O`, the inhibition is -4.82%.

Take `Cc1cc(Cl)cc2c1NC(=O)C2=NNc1ccc(S(N)(=O)=O)cc1`: the inhibition was determined as 2.2%.

As for `Nc1nccc(-c2c(-c3ccc(F)cc3)nn3cc(C(F)(F)F)ccc23)n1`, the inhibition is -0.93%.

Consider `COC(=O)c1cncc(/C=C/c2c(C)cc(O)cc2C)c1`, for which the inhibition was found to be 4.33%.

On to `Cc1nc(-c2ccccc2)n2nc(NCCCN3CCOCC3)ncc12`, for which the inhibition stood at 13.8%.

Turning to `Cc1ccc2c(c1)/C(=N/Nc1ccc(S(N)(=O)=O)cc1)C(=O)N2`, the inhibition is -2.12%.

As to `CCCN1CCCC(c2ccc(Nc3nc(Nc4cc(F)ccc4C(N)=O)c4cc[nH]c4n3)c(OC)c2)C1` (stereo unspecified), the inhibition is -2.09%.

Take `CN(c1ccc(NC(=O)Nc2ccc(OC(F)(F)F)cc2)cc1)c1ccnc(Nc2cccc(S(N)(=O)=O)c2)n1`: the inhibition was found to be 2.09%.

Turning to `O=C1Nc2ccccc2/C1=C/Nc1ccc2[nH]c(=O)[nH]c2c1`, the inhibition was 18.1%.

For `FC(F)(F)c1ccc(-c2nn3ncccc3c2-c2ccnc(Nc3ccc4c(c3)OCCO4)n2)cc1`, the inhibition was 3.25%.

Regarding `N#Cc1c(NC(=O)c2ccccc2F)sc2c1CCCC2`, the inhibition was -4.39%.

For the compound `Cc1ccc(Nc2ccnc(Nc3cccc(C(N)=O)c3)n2)cc1O`, the inhibition is -1.97%.

Take `Cc1ccc(C(=O)NC2CC2)cc1-c1ccc2[nH]ncc2c1`: the inhibition is -4.81%.

Take `COc1cc(Nc2nccc(-c3cnn4ncccc34)n2)cc(OC)c1`: the inhibition was determined as 24.9%.

As to `NS(=O)(=O)c1cccc(-c2cc3ccncc3cc2OCc2ccccc2)c1`, the inhibition was -1.23%.

As for `CC(C)c1ccc(Nc2nccc(-c3cnn4ncccc34)n2)cc1`, the inhibition was found to be 3.4%.

With `CCOc1nccc2c1nc(-c1nonc1N)n2CC`, the inhibition is -2.27%.

For `c1ccc(Cc2nc3ccc(Nc4ncnc5ccccc45)cc3[nH]2)cc1`, the inhibition came to 6.78%.

As to `Cc1ccc(O)cc1Nc1ccnc2ccc(S(C)(=O)=O)cc12`, the inhibition is -4.64%.

Take `Cc1ccc(NC(=O)CC2CC2)cc1-c1ccc(C(=O)NCC2CC2)cc1`: the inhibition was found to be 1.72%.

Regarding `O=S(=O)(CCOCc1ccc(-c2ccc3ncnc(Nc4ccc(OCc5cccc(F)c5)c(Cl)c4)c3c2)o1)c1ccccc1`, the inhibition turned out to be 0.17%.

For the compound `CCn1c(-c2nonc2N)nc2c(C#CC(C)(C)O)nc(OCCNC)cc21`, the inhibition is -0.39%.

For `COc1cc2ncn(-c3cc(OCc4ccccc4S(C)(=O)=O)c(C#N)s3)c2cc1OC`, the inhibition was 6.66%.

`Nc1nccc(C#Cc2cncnc2Nc2ccc(OCc3cccc(F)c3)c(Cl)c2)n1`: the inhibition amounted to 3.61%.

`CCn1c(-c2nonc2N)nc2ccc(F)cc21`: the inhibition came to 1.33%.

In the case of `NS(=O)(=O)c1ccc(NC=C2C(=O)Nc3ccc4ncsc4c32)cc1`, the inhibition worked out at 52.8%.

Regarding `COC(=O)c1ccc2c(c1)C(=Cc1cc(Br)c(O)c(Br)c1)C(=O)N2`, the inhibition is -4.09%.

Turning to `Cc1cc(-c2ccccn2)cc(C)c1/C=C/c1cncc(-c2nn[nH]n2)c1`, the inhibition is 1.94%.
